Results: PubChem BioAssay (NCI)
About 83,000 compounds went through this panel and 20% of them were active in at least one assay; those are over-represented in the sample as a whole.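 48-hour exposure, single concentration, 96-well plates; percent growth endpoint where 0 means no net growth. Active: below 10.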 A number with no mark means an inactive call. The source made the active and inactive calls.

Tests used:
Assay in all cases: NCI-60 one-dose screen, 48 h (100 = growth as untreated, 0 = no growth, -100 = all killed)
Settings in all cases: 10 µM unless noted
[1] = system: T-47D breast
[2] = system: BT-549 breast
[3] = system: MDA-MB-435 melanoma
[4] = system: SW-620 colon
[5] = system: MCF7 breast
[6] = system: HCT-116 colon
[7] = system: HCC-2998 colon
[8] = system: KM12 colon

SMILES	growth [1]	growth [2]	growth [3]	growth [4]	growth [5]	growth [6]	growth [7]	growth [8]
Cc1cc(=O)[nH]c(O)c1C#N	105%	113%	105%	96.6%	99.9%	104%	114%	102%
NCCNC(=O)c1cccc(COc2ccccc2NC(=O)c2cc(Cl)c(Cl)[nH]2)c1	89.2%	105%	101%	111%	77.7%	86.1%	106%	101%
CN1CCN(Cc2ccc(NC(=O)c3cncc(C#Cc4cnc(N)nc4)c3)cc2C(F)(F)F)CC1	19%	38.5%	12.9%	10.4%	27.6%	3.4% (active)	42.5%	9.4% (active)
CC[C@]12C=CCN3CC[C@]4(C(=C(C(=O)OC)C1)Nc1cc5c(cc14)[C@@H]1[C@H](O5)[C@@H](O)[C@@]4(CC)CC(C(=O)OC)=C5Nc6cc(O)ccc6[C@@]56CCN1C46)C32 (stereo not given in full)	6.91% (active)	18.8%	-38.2% (active)	2.78% (active)	3.26% (active)	-70.5% (active)	-64.8% (active)	-30.2% (active)
Cn1cc(-c2nc(N)nnc2-c2c[nH]c3ccc(Br)cc23)c2cc(F)ccc21	74.8%	96.9%	50.5%	95.1%	47.4%	100%	122%	74.7%
COc1cc(/C=N\NC(=O)c2ccc3nc(-c4ccc(Br)cc4)[nH]c3c2)cc(OC)c1OC	9.41% (active)	38%	52.5%	79.1%	6.5% (active)	18%	73.1%	47.1%
COc1ccc(-c2c(C(N)=O)c(N)n(Cc3nc4ccccc4[nH]3)c(=O)c2C#N)c(OC)c1	89.6%	105%	109%	105%	76.5%	104%	110%	99.8%
COc1ccc([C@H]2C(=O)N(c3cc(OC)c(OC)c(OC)c3)[C@@H]2c2ccc(OC)c(O)c2)cc1	90.5%	-28.2% (active)	-6.94% (active)	23.3%	14%	6.05% (active)	13.3%	12.4%
CCCCCCN1C=C/C(=C\C(=O)n2ccc3ccccc32)c2ccccc21	31.1%	65%	84%	79.2%	29.2%	48.4%	34.6%	67.1%
CN1CCN(CC#CCn2c3c(c4ccccc42)C[C@]2(C)[C@H]4CC=C5[C@@H]6CC(C)(C)CC[C@]6(C(=O)N6CCOCC6)CC[C@@]5(C)[C@]4(C)CC[C@H]2C3(C)C)CC1	78.7%	96.2%	82.7%	11.6%	-3.42% (active)	22%	85.4%	66%
O=C1[C@@H]2Cc3c([nH]c4ccccc34)[C@@H](c3ccc(Cl)cc3)N2C(=O)CN1C1CCN(Cc2ccccc2)CC1	81.7%	77.6%	64.2%	65.9%	19%	9.43% (active)	43.9%	50.4%
O=C1[C@H]2Cc3c([nH]c4ccccc34)[C@H](c3ccc(Br)cc3)N2C(=O)CN1C1CCN(CC2CCCCC2)CC1	97.9%	96.5%	85.1%	79.7%	25.8%	18%	67.8%	77%
O=C(N/N=C/c1cc2ccccc2nc1Cl)c1cc(-c2nc3ccccc3[nH]2)nc2ccccc12	67.5%	85.9%	101%	101%	89.7%	98.8%	104%	97.2%
Oc1[nH]c2ccc(Cl)cc2c1N=Nc1nc(N=Nc2c(O)[nH]c3ccc(Cl)cc23)nc(N2CCCCC2)n1	81.5%	122%	75.8%	15.5%	51.7%	23.9%	38.7%	47.6%
NS(=O)(=O)c1nnc(/N=C/c2c(O)[nH]c3ccccc23)s1	85.2%	98.8%	103%	106%	87.6%	94.5%	107%	95.4%
CCCc1cc2cc(-n3nc(CC)c4c3CC(C)(C)CC4=O)cc(NC3CCC(O)CC3)c2c(=O)[nH]1 (stereo not given)	29.6%	38.7%	0.0389% (active)	12.3%	17.7%	6.5% (active)	8.95% (active)	15.4%
COCCOc1ccc2ncc(C#Cc3cncc(C(=O)Nc4ccc(CN5CCN(C)CC5)c(C(F)(F)F)c4)c3)n2n1	59.6%	0.139% (active)	11.5%	-34% (active)	-59.8% (active)	-86.7% (active)	33.6%	0.84% (active)
CS(=O)(=O)c1nccc(-c2c(-c3cccc(OCc4ccc(Cl)c(C(F)(F)F)c4)c3)nc3sccn23)n1	-45.6% (active)	101%	103%	61.2%	-67.8% (active)	70.4%	-50.1% (active)	37%
CCOC(=O)c1c(N)c(C#N)cn1Cc1ccc(Cl)cc1Cl	78.3%	81.8%	-7.54% (active)	44.9%	59.2%	64%	73%	60.1%
CN1CCC[C@]2(C)[C@H]3CC[C@@H]4[C@@H]5[C@H]6OC[C@@]5(CCC6(C)C)CC[C@@]4(C)[C@]3(C)CC[C@H]2C1(C)C	54.9%	96.8%	69.8%	23.2%	8.03% (active)	15.4%	45.8%	79.1%
CCc1cc2c(cc1Cl)nc1c(=O)[nH]c(=O)nc-1n2CCOCC(C)C	75.2%	94%	3.04% (active)	70.2%	39.5%	37.9%	80.3%	74.3%
COc1ccc(C(C)=C(c2ccc(OCCN3CCCCCC3)cc2)c2ccc(OCCN3CCCCCC3)cc2)cc1	-32.2% (active)	13.2%	-83.7% (active)	-50.4% (active)	-72.4% (active)	-93% (active)	-79.3% (active)	-24.8% (active)
O=C(/C=C/c1csc(Br)n1)NO	8.14% (active)	80.7%	5.36% (active)	10.2%	24.6%	5.92% (active)	29.2%	34.9%
Cc1cc2nc3c4cc(C#N)ccc4n(CCN(C)C)c3nc2cc1C	20.2%	-28.3% (active)	-27.4% (active)	-9.39% (active)	2.34% (active)	-33.3% (active)	-73% (active)	-3.36% (active)
CC1=C(C)C(=O)C(Nc2cccc(C(=O)OC(C)(C)C)c2)=CC1=O	65%	82.6%	87.1%	94.8%	46%	75.2%	103%	88.7%
O=S(=O)(NCCCNc1nccc(-c2[nH]c(-c3ccccc3)nc2-c2ccc(F)c(O)c2)n1)c1ccc(C(F)(F)F)cc1	50.7%	55.9%	-40.6% (active)	59.8%	7.95% (active)	19.1%	97.8%	36.6%
COc1cc2cc(Oc3ccc(NC(=O)Nc4ccc(F)c(C(F)(F)F)c4)cc3)c(C)nc2cc1OCCN(C)C	91.4%	99%	98.2%	53.7%	-89.6% (active)	107%	104%	102%
N#Cc1c(-c2ccc(Br)cc2)cc(-c2c[nH]c3ccccc23)nc1N	29.7%	32.1%	0.353% (active)	27.8%	18.5%	27.6%	60.3%	28%
O=C(Nc1ccc(Cl)c(C(F)(F)F)c1)Nc1ccc2oc(=O)ccc2c1	8.73% (active)	78.7%	50.3%	37.3%	11.9%	15.7%	29.2%	19.6%
NC1CC2(CCN(c3cnc(C(=O)Nc4cc(F)cc5cccnc45)cn3)CC2)C1	64.5%	84.8%	70.9%	42.8%	46.2%	38.5%	83.7%	81.7%
